Compounds with a hit are over-represented: about 3.4% of the library has one in this group of screens.
FBW7 act: FBW7 E3 ligase activators, primary screen, biochemical, AlphaScreen, human; F-box/WD repeat-containing protein 7 (Homo sapiens), Q969H0; AlphaScreen FBW7–phospho-cyclin E peptide binding, activator screen; normalized activity (activation), % at 26.1 µM; 650,000 tested, 0.13% active; in the data active means normalized activity above about 1.9%;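 further: purified mutant Fbw7 with reduced substrate affinity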
TEAD-YAP block: TEAD-YAP interaction inhibition, primary screen, TEAD-YAP interaction inhibitor project, luminescence, HEK-TIYL cells; 640,000 tested, 1.4% active; inhibition, % at 9.12 µM; TEAD-Gal4/YAP UAS-luciferase luminescence; AID 1259422, 2018; in the data active means inhibition above about 32%;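 further: 0% = median of test compound wells and 100% = reference inhibitor wells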
MITF inh: MITF inhibitors, primary screen, biochemical, AlphaScreen, human. Microphthalmia-associated transcription factor (Homo sapiens), O75030. AlphaScreen MITF homodimerization, bead proximity signal. inhibition, % at 2.6 µM. 650,000 tested, 0.91% active; in the data active means inhibition above about 50%;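 further: 0% = vehicle wells with protein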
GPR151 ag: activators of human GPR151, primary screen, cell-based, PathHunter beta-arrestin, luminescence | G-protein coupled receptor 151 (Homo sapiens), Q8TDV0 | PathHunter beta-arrestin GPR151 cells | activation, % at 11.2 µM | 650,000 tested, 1% active | AID 1508602, 2020; in the data active means activation above about 4.9%;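 further: 0% = median of compound wells and 100% = cells with positive control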
Target sequence (Q8TDV0 whole entry, looked up): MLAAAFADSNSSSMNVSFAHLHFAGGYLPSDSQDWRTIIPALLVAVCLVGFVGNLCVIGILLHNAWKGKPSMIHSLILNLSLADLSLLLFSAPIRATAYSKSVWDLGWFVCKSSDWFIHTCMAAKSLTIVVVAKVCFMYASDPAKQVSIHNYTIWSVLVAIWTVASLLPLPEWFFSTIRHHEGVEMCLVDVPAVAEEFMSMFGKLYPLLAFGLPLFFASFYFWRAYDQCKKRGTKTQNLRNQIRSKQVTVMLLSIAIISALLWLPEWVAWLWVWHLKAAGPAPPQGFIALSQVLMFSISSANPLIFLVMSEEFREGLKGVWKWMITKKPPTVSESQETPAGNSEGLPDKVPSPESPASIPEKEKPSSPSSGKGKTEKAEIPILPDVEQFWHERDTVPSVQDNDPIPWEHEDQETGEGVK
GPR151 conf act: GPR151 activators, triplicate retest, confirmation, cell-based, PathHunter beta-arrestin, luminescence; shares compounds with GPR151 ag; GPR151 PathHunter beta-arrestin cells, 90 min; % of EA-reagent control over plate median; activation, % at 11.2 µM; 6,700 tested, under 10 active; AID 1508609, 2020;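 active means mean percent activation across replicates above the confirmation screen cutoff of 4.91%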
GPR119 ag: GPR119 activators in beta-arrestin cells, counter-screen for GPR151 activator project, cell-based, PathHunter beta-arrestin, luminescence, triplicate; shares compounds with GPR151 ag; 90 min; 0 = compound-well median, 100 = enzyme-acceptor control; activation, % at 11.2 µM; 6,700 tested, 0.3% active;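 active means mean percent activation in the counterscreen above 29.09%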;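 further: counterscreen on off-target GPR119 to flag nonselective hits from the GPR151 activator screen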
The depositor's hits bear a star; / = no result given; ! = a repeat was not active.

SMILES | FBW7 act | TEAD-YAP block | MITF inh | GPR151 ag | GPR151 conf act | GPR119 ag
c1ccc(CCNc2ccc(-c3cccnc3)cn2)nc1 | 0 | -61 | 0 | 1 | / | /
Cc1cc(NCc2nc3ccccc3[nH]2)nc(-c2ccccc2)n1 | 0 | 1 | -6 | 0 | / | /
COc1ccc(NC(=S)Nc2ccc(S(N)(=O)=O)cc2)c(OC)c1 | 0 | -4 | 3 | 0 | / | /
Cc1cc2oc(C(=O)NCCc3ccc(S(N)(=O)=O)cc3)c(C)c2cc1C | 0 | 10 | 9 | 10.0* | 1 | -3
CCCCOC(C)n1cc(Cl)c(=O)[nH]c1=O (centres undefined) | 0 | 7 | 8 | 5.1* | 0 | -2
CC1=C(C(=O)N2CCN(C(=O)c3ccco3)CC2)C2(CCC(C)CC2)OC1=O (centres undefined) | 0 | 6 | -14 | 2 | / | /
S=C(NCc1ccccn1)Nc1cccc(Cl)c1 | 0 | -41 | -2 | 10.0* | 1 | 9
CC(C)(C)CC(=O)Nc1ccccc1[N+](=O)[O-] | 0 | -6 | 1 | 7.0* | 0 | 4
COc1ccc(-c2noc(CSc3nc(N)c(-c4ccccc4)c(=O)[nH]3)n2)cc1OC | 0 | 6 | -11 | 5.7* | 0 | -1
Cc1noc(C(=O)Nc2c(C)nn(Cc3ccccc3)c2C)c1Cl | 0 | 13 | -1 | 5.3* | 1 | 10
CCN1CCCC1CNC(=O)c1c(O)c2c([nH]c1=O)CCCC2 (centres undefined) | 0 | 5 | 6 | 6.8* | 0 | 2
CCOC(=O)c1ccc(-n2c(SCC(=O)C(C)(C)C)nc3c(sc(=S)n3-c3cccc(OC)c3)c2=O)cc1 | 0 | 1 | 2 | -1 | / | /
Cc1ccc(C)c(OCC(=O)O/N=C(\N)c2ccc(Br)cc2)c1 | 0 | -7 | -2 | 1 | / | /
COc1cc(S(=O)(=O)n2ccnc2)ccc1Br | 0 | 6 | 10 | 5.7* | -1 | 0
O=C(CSCCc1ccccn1)Nc1ccccc1Cl | 0 | -13 | 2 | 8.0* | 0 | 0
O=C(N/N=C\c1ccc(O)cc1)c1cnccn1 | 0 | -14 | 6 | -4 | / | /
COc1ccc(OC)c(N=c2ssnc2Cl)c1 | 0 | -3 | 8 | 6.0* | 0 | -5
O=C(CC1S\C(=N/N=C/C=C/c2ccccc2)NC1=O)Nc1ccccc1F (centres undefined) | 0 | 1 | -11 | 7.8* | 1 | -3
CC(C)CC(=O)NS(=O)(=O)c1ccc(NC(=O)c2ccccc2Cl)cc1 | 0 | -9 | 2 | 5.1* | 1 | -8
COc1cc2[nH]c(=S)nc(NCC(OC)OC)c2cc1OC | 0 | 2 | 25 | 5.5* | 0 | 0
Cc1ccccc1NC(=O)NC1(C(=O)N2CCN3CCCC3C2)CCCCC1 (centres undefined) | 0 | -1 | 0 | 12* | 0 | -1
O=C(COc1ccc(F)cc1)Nc1ccc(Cl)cn1 | 0 | -33 | 0 | 18* | 0 | -8
CCC(C)NCCOc1ccccc1I (centres undefined) | 0 | 8 | 23 | 5.4* | 0 | 4
COc1cc(Nc2nc(N3CCN(Cc4ccc5c(c4)OCO5)CC3)nc3c2ncn3-c2ccsc2)cc(OC)c1OC | 0 | 1 | 13 | -1 | / | /
CC1CCCC(C)N1NC(=S)Nc1ccccc1 (centres undefined) | 0 | 8 | 5 | 4.9* | -1 | -13
SMILES | FBW7 act | TEAD-YAP block | MITF inh | GPR151 ag | GPR151 conf act | GPR119 ag
CCCCc1ccc(C2=N/C(=C\c3ccc(F)cc3)C(=O)N2c2ccc(Cl)cc2)cc1 | 0 | 2 | -3 | 0 | / | /
CC(=O)N1c2ccc(S(=O)(=O)N3CCCC3C(=O)Nc3cccc(C)n3)cc2CC1C (centres undefined) | 0 | 7 | 6 | 1 | / | /
COCCn1c(SCc2ccc(C(F)(F)F)cc2)nc2c(c1=O)SCC2 | 0 | -13 | 6 | -2 | / | /
CCC1CN(CC(C)C)Cc2cc(OC)ccc2O1 (centres undefined) | 0 | 0 | 23 | -1 | / | /
COc1ccc(NC(=S)Nc2ccc(S(=O)(=O)N3CCOCC3)cc2)c(OC)c1 | 0 | 5 | 6 | 5.2* | 1 | 4
CCOc1ccc(NC2SC(=O)NC2=O)cc1 (centres undefined) | 0 | 9 | -2 | 5.0* | -1 | -9
COC(=O)CN/N=C/c1ccc([N+](=O)[O-])cc1[N+](=O)[O-] | 0 | 2 | 7 | 7.6* | 1 | 12
O=C(CSCc1ccccn1)Nc1ccc2ccccc2c1 | 0 | -40 | -8 | 7.5* | 0 | 9
NC(=O)c1cc2cc(Br)ccc2oc1=Nc1ccc(F)cc1F | 0 | 3 | 6 | 6.9* | 1 | 11
O=c1c2nccnc2nc(SCc2cccc(F)c2)n1Cc1ccco1 | 0 | 6 | -18 | 12* | 0 | 0
COc1ccc(/C=N/n2ncnc2SC)cc1OC | 0 | -25 | -6 | -2 | / | /
CCOc1cc(NC(=O)c2ccccc2)c(OCC)cc1N=N/C(C(N)=O)=C(/C)O | 0 | -1 | -10 | 0 | / | /
Cc1ccc(CN2CCN(C(=O)C3CCC3)CC2)cc1 | 0 | -3 | 7 | 5.0* | 1 | 8
COC(=O)C(=O)Nc1nnc(-c2ccc(OC)cc2)s1 | 0 | 20 | 19 | -4 | / | /
CCOc1ccccc1NC(=O)CCc1nnc2ccc(N3CCCCC3)nn12 | 0 | 6 | 12 | -2 | / | /
O=C(NCCc1ccc(F)cc1)C(=O)Nc1cccc(Cl)c1 | 0 | 11 | 6 | 0 | / | /
O=c1c2cc3c(cc2nc(SCc2cccc(F)c2)n1Cc1ccco1)OCO3 | 0 | -3 | -5 | -1 | / | /
O=C(NC1CC1)c1ccc(-c2nc(NCc3ccccc3)c3ncn(-c4ccccc4)c3n2)cc1 | 0 | 2 | -7 | 2 | / | /
CCOc1cc(S(=O)(=O)n2ccnc2)ccc1Br | 0 | 11 | -5 | -1 | / | /
O=C(O)C1CC=C(Cl)CC1C(=O)Nc1ccn[nH]1 (centres undefined) | 0 | 6 | -6 | 10.0* | 0 | 0

Bioassay records deposited in PubChem by The Scripps Research Institute Molecular Screening Center.
